Results from PubChem BioAssay AID1159580 (chemical genetic matrix, 2015).
Screen size: about 5,500 compounds; about 2,000 (36%) were called active. Roughly 18% stayed inconclusive and do not appear here. Cut-off read from the data, not from the text of the source: active = normalized growth mostly below about 0.91 (no sharp cut-off); inconclusive = no clear call, values can overlap the other calls; inactive = mostly above about 0.92. The list shows a part of the results.

Assay: chemical genetic growth profiling, strain panel (AID 1159580);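 note: tested at 20 µM; growth read once vehicle control cultures reached saturation at 30 °C; 1 = growth at the plate median or of vehicle wells; lower values mean less growth of the strain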
Details: S. cerevisiae deletion strains, growth OD

Measured: normalized growth

Cc1cc(OCOc2ccc(Cl)c(C)c2)ccc1Cl
inactive: locus YAL013W, strain DEP1, stronger effect = lower value 0.984 | locus YBR229C, strain ROT2, stronger effect = lower value 0.988 | locus YCL061C, strain MRC1, stronger effect = lower value 1.03 | locus YDL101C, strain DUN1, stronger effect = lower value 1.05 | locus YDL134C, strain PPH21, stronger effect = lower value 0.995 | locus YDR150W, strain NUM1, stronger effect = lower value 0.997 | locus YEL061C, strain CIN8, stronger effect = lower value 0.992 | locus YGR078C, strain PAC10, stronger effect = lower value 1.01 | locus YGR229C, strain SMI1, stronger effect = lower value 0.999 | locus YHR030C, strain SLT2, stronger effect = lower value 0.814 | locus YHR087W, strain rtc3, stronger effect = lower value 0.955 | locus YJR043C, strain POL32, stronger effect = lower value 1.03 | locus YJR075W, strain HOC1, stronger effect = lower value 1.02 | locus YKL190W, strain CNB1, stronger effect = lower value 0.966 | locus YLR039C, strain RIC1, stronger effect = lower value 1.11 | locus YLR058C, strain SHM2 (second series), stronger effect = lower value 0.989 | locus YLR085C, strain ARP6, stronger effect = lower value 0.973 | locus YLR262C, strain YPT6, stronger effect = lower value 0.99 | locus YML094W, strain GIM5, stronger effect = lower value 0.982 | locus YMR219W, strain ESC1, stronger effect = lower value 0.991 | locus YMR263W, strain SAP30, stronger effect = lower value 0.927 | locus YMR307W, strain GAS1, stronger effect = lower value 0.834 | locus YNL153C, strain GIM3, stronger effect = lower value 1.01 | locus YNL298W, strain CLA4 (second series), stronger effect = lower value 1.04 | locus YNL322C, strain KRE1, stronger effect = lower value 0.982 | locus YNR030W, strain Alg12, stronger effect = lower value 0.97 | locus YOL006C, strain TOP1, stronger effect = lower value 0.916 | locus YPL055C, strain LGE1, stronger effect = lower value 0.975 | locus YPL241C, strain CIN2, stronger effect = lower value 1 | locus YPR135W, strain CTF4, stronger effect = lower value 0.999
